Out of some 330,000 compounds screened, about 1,900 (0.58%) were called active. Another 4% or so got no clear call; they are omitted. A selection follows. Potency and affinity values are given separately. A number with no mark means an inactive call. Rule as the data show it: inconclusive = inhibition above about 70% without an active follow-up result; inactive = below that.

This assay can be described thus: M. tuberculosis growth inhibition, HTS (AID 449762).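 Also: bacterial growth assessed after seven days of incubation.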 The following applies: M. tuberculosis H37Rv growth inhibition, 7H9 media; at 25 µM; active compounds read high.
For the compound `CCCNC(=O)OCc1cccnc1Sc1ccc(C)cc1`, the inhibition (in general, the change of the read-out against control, counted positive when it falls) is 3.87%. As for `CC(C)(C)OC(=O)N1CCC[C@H]1c1nnc(SCc2c(F)cccc2Cl)o1`, the inhibition was 5.9%.

As to `CCCNC(=O)c1ccc(-c2nc3ccccc3s2)s1`, the inhibition is 11%.

For `Cc1noc(C)c1COC(=O)c1ccc(-c2nc3ccccc3s2)s1`, the inhibition is -0.34%.

`CCCN(CC(=O)Nc1cc(Cl)ccc1Cl)C(=O)c1ccccn1`: the inhibition was -9.27%. Take `Cc1ccc(SCCN2CCC(NC(=O)OCc3ccccc3)CCC2=O)cc1` (stereo not drawn): the inhibition is -5.79%. In the case of `O=C(NC1CCC(=O)N(CCSc2ccccc2)CC1)OCc1ccccc1` (stereo not drawn), the inhibition was 1.1%. In the case of `COc1cc(C(C(=O)NCC2CCCO2)N(C(=O)Cn2nnc3ccccc32)c2ccc(C(C)=O)cc2)ccc1O` (stereo not drawn) it was -7.43%; in that of `CCCCNC(=O)C1CC(c2ccccc2[N+](=O)[O-])=NO1` (stereo not drawn), 0.43%.

As for `CCOC(=O)c1ccc(CSc2nnc(N)s2)cc1`, the inhibition was 3.29%.

For the compound `CCOC(=O)CSc1nc(C2CC2)cc(-c2ccc(Cl)cc2)c1C#N`, the inhibition is -4.91%. As for `Clc1ccc(-c2nnc(Sc3nc4ccccc4o3)c3ccccc23)cc1`, the inhibition was -4.13%. Consider `Cc1ccc(-c2nnc(Sc3nc4ccccc4o3)c3ccccc23)cc1`, for which the inhibition is -10.4%. For `CCc1nc2cccnc2n1-c1ccc(CC(=O)O)cc1`, the inhibition is -1.43%. In the case of `Fc1ccc(N2CCN(C(=S)NCc3ccco3)CC2)cc1` it was 1.09%.

As to `CC1CCCN(C(=S)SCC(=O)c2cc(Br)cc(Br)c2O)C1` (stereo not drawn), the inhibition is 1.93%. Under `O=C(CSC(=S)N1CCCC1)c1ccccc1` stands -7.15%. Regarding `Cc1cc(NC(=O)CSc2n[nH]c(CC(C)C)n2)no1`, the inhibition was -10.9%.

For the compound `Cc1ncc(CN2CCC(n3nccc3NC(=O)c3ccccc3)CC2)s1`, the inhibition is -15.1%. As for `CCn1cc2nc(SCC(=O)Nc3ccc(F)cc3F)n(Cc3ccccc3)c(=O)c2n1`, the inhibition is -4.3%. Take `CN(C)CCCN(C(=O)c1cc2cc([N+](=O)[O-])ccc2s1)c1nc2cc3c(cc2s1)OCCO3`: the inhibition was -1.83%.

For `CN(C)CCCN(C(=O)c1ccc(Br)s1)c1nc2cc3c(cc2s1)OCCO3`, the inhibition is 9.92%. Under `COc1ccc(C(C[N+](=O)[O-])c2c(-c3ccccc3)cc3ccccn23)cc1OC` (stereo not drawn) stands -0.65%; under `COc1ccc(C(C[N+](=O)[O-])c2c(-c3ccccc3)cc3ccccn23)cc1` (stereo not drawn), -3.56%. As to `Cc1cccc(Cn2c(SCC(=O)Nc3ccccc3)nc3c2c(=O)[nH]c(=O)n3C)c1`, the inhibition is -13.5%.

As to `CCCC(c1nnnn1CC1CCCO1)N1CCN(c2cc(Cl)ccc2C)CC1` (stereo not drawn), the inhibition is 1.1%.

As for `CCCCCCCc1nc2nc(C)c(Br)c(=O)n2[nH]1`, the inhibition was 8.34%. As to `CCCn1c(SCC(=O)Nc2ccc3c(c2)OCCO3)nnc1-c1ccco1`, the inhibition was -7.16%.

Consider `O=C(C[C@H]1C/C=C\C[C@H](NC(=O)OCC2c3ccccc3-c3ccccc32)C(=O)OC[C@@H]2CCCN2C1=O)N[C@H](CO)Cc1ccccc1`, for which the inhibition is -0.02%. In the case of `O=C(C[C@@H]1C/C=C\C[C@H](NC(=O)OCC2c3ccccc3-c3ccccc32)C(=O)OC[C@@H]2CCCN2C1=O)N[C@@H](CO)Cc1ccccc1`, the inhibition is 1.79%. Under `Cc1occc1-c1nnc(SCC(=O)N(C)c2ccccc2)n1C` stands -1.83%.

In the case of `CC(C)(c1ccccc1)c1ccc(OCC(O)CN2CCCC2)cc1` (stereo not drawn), the inhibition was 1.65%. For `CC(=O)c1ccc(OCC(O)COc2ccc(C(C)=O)cc2)cc1`, the inhibition was 6.86%. For `O=C(O)c1ccc(NC(=O)c2cccc(S(=O)(=O)Nc3ccc(C(=O)O)cc3)c2)cc1`, the inhibition was -1.83%.

`COc1ccccc1N1CCN(CC(=O)Nc2ccccc2C(=O)NCCc2ccccc2)CC1`: the inhibition was 33.8%. With `O=C(CN1CCN(c2ccc(O)cc2)CC1)Nc1ccccc1C(=O)NCCc1ccccc1`, the inhibition was -9.61%. In the case of `COc1cc(NS(=O)(=O)c2cc3c(cc2C)NC(=O)CO3)cc(OC)c1` it was -11.6%; in that of `OC(Cn1ccnc1)c1ccc(Cl)cc1Cl` (stereo not drawn), -8.18%; in that of `OC(COc1ccc(Cl)cc1Cl)Cn1ccnc1` (stereo not drawn), -1.41%. Under `CCOC(=O)C1=C(CC)Nc2ccccc2N/C1=N\S(=O)(=O)c1ccccc1OC` stands -0.62%. Consider `CC1(C)Cc2c(sc(NC(=O)C(C)(C)C)c2C#N)C(C)(C)N1`, for which the inhibition is -3.46%. In the case of `Cc1ccc(N=c2ssnc2Cl)cc1` it was 0.3%. In the case of `COc1cc(N=c2ssnc2Cl)cc(OC)c1OC`, the inhibition was -3.23%. Under `O=C(O)c1ccc(S(=O)(=O)N2CCC(n3nnc4cc(C(F)(F)F)ccc43)CC2)cc1` stands 1.41%; under `C/C(=N\Nc1cc(Cl)nc(C)n1)c1ccccc1`, 5.34%. In the case of `C/C(=N\Nc1cc(Cl)nc(C)n1)c1ccc(C)cc1` it was 66.8%; in that of `Cc1ccc(S(=O)(=O)N2CCN(C(=O)COC(=O)/C=C/c3ccc(F)cc3)CC2)c(C)c1`, -1.22%; in that of `CCCOc1ccc(N2CC(C(=O)Nc3ccccc3C(=O)NC)CC2=O)cc1` (stereo not drawn), -2.1%. Under `COc1ccc(C(=O)CSc2ncnc3nc[nH]c23)cc1` stands -0.73%. With `O=C(CSc1ncnc2nc[nH]c12)c1ccccc1`, the inhibition is 9.21%. In the case of `O=C(c1ccc(Cl)cc1)C1CCN(C(=O)c2ccc(F)cc2)CC1` it was 4.03%; in that of `Cc1cc(C)cc(OC(=O)CCN2C(=O)c3ccccc3C2=O)c1`, -5.68%. `Cc1ccc(OC(=O)CN2C(=O)c3ccccc3C2=O)cc1C`: the inhibition was -4.28%. In the case of `CC(C)c1ccc(OCC(=O)N(Cc2ccco2)C2CCS(=O)(=O)C2)cc1` (stereo not drawn) it was 11.8%; in that of `CCC(=O)N1CC(=O)Nc2ccc(F)cc2C1c1ccccc1` (stereo not drawn), -3.58%. Take `CC(C)NC(=O)N(C)C[C@H]1Oc2c(NC(=O)C3CC3)cccc2C(=O)N([C@H](C)CO)C[C@@H]1C`: the inhibition was 1.1%. Under `CC(C)CCNC(=O)C(c1ccc(O)cc1)N(Cc1cccs1)C(=O)C1COc2ccccc2O1` (stereo not drawn) stands 22.4%. Turning to `CCOc1cccc(N(C(=O)C2COc3ccccc3O2)C(C(=O)NC2CCCCC2)c2ccc(O)cc2)c1` (stereo not drawn), the inhibition is -4.43%.

(Values after PubChem BioAssay AID449762 (Southern Research Specialized Biocontainment Screening …, 2010).)
